Inconclusive results are not listed. A call without a number means that no potency is given here. Activity calls are given as the source filed them. Calls come from the whole dose curve; as a rule, active = well fitted activation curve with a large enough effect; inconclusive = small, poorly fitted or top-dose-only effect; inactive = no such curve, though single readings can be large or run the other way.
Experiment: Activators of T cell receptors: Hit Validation
Conditions: primary human leukocytes, cytokine release by HTRF, 48 h, TCR-stimulated with anti-CD3 beads; series mostly up to 46.1 µM
Method in brief: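 Readout is IL-2 secretion by HTRF, measured after 48 hr in which primary human leukocytes received compound together with a-CD3 beads as the only TCR stimulus.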
In the case of `CC(=O)Nc1ccc(NC(=O)C(C)OC(=O)c2c(NC(C)=O)sc(C)c2C)cc1` (stereo not given), the Potency is reported as “inactive”. With `Cc1ncc[nH]1` the Potency was “inactive”. In the case of `O=C(COC(=O)/C=C/c1cccc(Br)c1)Nc1cccc(S(=O)(=O)NC2=NCCC2)c1`, the Potency is reported as “inactive”. With `O=C(O)c1ccccc1-c1c2cc(I)c(=O)c(I)c-2oc2c(I)c(O)c(I)cc12` the Potency was 996 nM (active). For `CC(c1nnc(SCC(=O)c2c(N)n(C3CC3)c(=O)[nH]c2=O)n1-c1ccc(F)cc1)N(C)C` (stereo not given), the Potency was “inactive”. In the case of `O=C(c1cc(-c2ccc(F)cc2)nc2ccccc12)N1CCN(C2CCS(=O)(=O)C2)CC1` (stereo not given), the Potency is reported as “inactive”. With `CC1CCN(CCNC(=O)C2CCN(S(=O)(=O)c3cccc4nsnc34)CC2)CC1` the Potency was “inactive”. In the case of `O=C(Cc1cccs1)Nc1ccc(F)c(S(=O)(=O)N2CCOCC2)c1`, the Potency is reported as “inactive”. In the case of `CC(=O)c1cccc(NC(=O)C(C)OC(=O)c2cccc(S(=O)(=O)N3CCN(C)CC3)c2)c1` (stereo not given), the Potency is reported as “inactive”. In the case of `CN1C(=O)c2ccccc2Sc2ccc(NC(=O)N3CCOCC3)cc21`, the Potency is reported as “inactive”. With `O=C(O)c1ccc(OS(=O)(=O)c2cccc(C(F)(F)F)c2)cc1` the Potency was “inactive”. With `S=c1[nH]nc(-c2cccnc2)n1C1CCCCC1` the Potency was “inactive”. In the case of `CC(C)NC(=O)CCCn1c(=S)[nH]c2cc3c(cc2c1=O)OCO3`, the Potency is reported as “inactive”. For `Cc1ccc(S(=O)(=O)N(C)/N=C/C=C/c2ccccc2)cc1`, the Potency was “inactive”. With `CC1(NC(=O)CCNC(=O)c2ccc(C(C)(C)C)cc2)CCS(=O)(=O)C1` (stereo not given) the Potency was “inactive”. For `O=C(COc1ncnc2c(Cl)cc(Cl)cc12)Nc1cc([N+](=O)[O-])ccc1Cl`, the Potency was “inactive”. For `CCCCCCC[C@@H](C/C=C/CCC(=O)N(C)C/C(=C/Cl)C/C(=C\C(=O)N1CC(OC)=CC1=O)OC)OC`, the Potency was 996 nM (active). In the case of `O=C(NCCCNCc1ccccc1)/C(=N\O)c1ccccc1`, the Potency is reported as “inactive”. With `Cc1ccc(NC(=S)c2ccc(N(C)C)cc2)cc1` the Potency was “inactive”. In the case of `S=c1[nH]c2ccccc2n2c(=S)[nH]nc12`, the Potency is reported as 11200 nM (active). With `C[C@@H]1O[C@@H](O[C@H]2[C@H](Oc3cc(O)c4c(c3)O[C@H](c3ccc(O)cc3)CC4=O)O[C@H](CO)[C@@H](O)[C@@H]2O)[C@H](O)[C@H](O)[C@H]1O` the Potency was “inactive”. With `CCN(CC)c1ccc(S(=O)(=O)N2CCOCC2)cc1NC(=O)COC(=O)/C=C/c1ccccc1` the Potency was “inactive”. For `Cc1noc(C)c1C(=O)OC(C)C(=O)N1CCc2ccccc21` (stereo not given), the Potency was “inactive”. In the case of `O=C1N/C(=C/c2cccs2)C(=O)N1Cc1ccc(Br)cc1`, the Potency is reported as “inactive”. For `CC(=O)c1cccc(S(=O)(=O)N2CCC(C(=O)Nc3cccc(C(=O)NC4CC4)c3)CC2)c1`, the Potency was “inactive”. With `CC(C)NS(=O)(=O)c1ccc(NC(=O)C(C)OC(=O)C2CCC2)cc1` (stereo not given) the Potency was “inactive”. With `CCN(CC)S(=O)(=O)c1ccc(N2CCN(C)CC2)c(NC(=O)CN2C(=O)NC3(CCCCC3)C2=O)c1` the Potency was “inactive”. With `Cc1cc(Cl)ccc1OCC(=O)OCC(=O)Nc1cccnc1Cl` the Potency was “inactive”. For `CC(=O)Nc1ccc(C(=O)OCC(=O)N(c2ccccc2)C2CCS(=O)(=O)C2)cc1` (stereo not given), the Potency was “inactive”. For `COc1ccc(-n2c(=O)[nH]cc(C(=O)Nc3ccc4c(c3)OCO4)c2=O)cc1OC`, the Potency was “inactive”.
Potency is the fitted concentration of half-maximal effect.
